The results in this text go back to PubChem BioAssay (NCI).

Among the test systems are NCI-H23 lung; NCI-H226 lung; HOP-62 NSCLC; NCI-H460 lung; HOP-92 NSCLC; NCI-H522 lung; A549/ATCC NSCLC; 786-0 renal; NCI-H322M lung; COLO 205 colon.
Holding throughout (experiment): NCI-60 one-dose screen, 48 h (100 = growth as untreated, 0 = no growth, -100 = all killed)
Holding throughout (conditions): 10 µM

This is part of a sample that, as a whole, favours compounds with a hit. Of some 83,000 tested, about 20% had one in any assay.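 Assay: single dose, 48 h. Readout: percent growth (0 = no net growth; negative = cell death). Active: <10.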 Unmarked numbers belong to inactive results. Activity calls are given as the source filed them.

As for `CCC(C)(O)c1ccc(C)cc1` (centres undefined), the growth in the experiment with NCI-H23 lung was 103%; with NCI-H226 lung, 103%; with HOP-62 NSCLC it was 98.1%; in the experiment on NCI-H460 lung it was 105%; in the experiment on HOP-92 NSCLC it was 103%; with NCI-H522 lung, 109%. The growth in the experiment with A549/ATCC NSCLC was 111%; with 786-0 renal it was 109%.

In the case of `O=C(O)CCC(NC(=O)OCc1ccccc1)C(=O)O` (centres undefined), the growth in the experiment on NCI-H23 lung is 101%; in the experiment with NCI-H226 lung, 98.8%; in the experiment on NCI-H322M lung, 98.6%; with NCI-H460 lung, 111%; in the experiment with HOP-92 NSCLC, 95.9%; in the experiment on NCI-H522 lung, 99.6%. The growth in the experiment with 786-0 renal is 104%; with COLO 205 colon, 113%.

Consider `C=CCc1cc(C(C)=O)cc(OC)c1O`, for which the growth in the experiment on NCI-H23 lung was 108%; in the experiment with NCI-H226 lung it was 109%; in the experiment with HOP-62 NSCLC it was 122%; with NCI-H460 lung it was 97.8%; in the experiment with HOP-92 NSCLC, 125%; in the experiment on NCI-H522 lung it was 102%. Besides, the growth with A549/ATCC NSCLC was 95.8%; in the experiment on 786-0 renal, 104%; in the experiment on COLO 205 colon, 118%.

`CC(=O)Cc1ccc(-c2ccccc2)cc1`: the growth is 95.6% in the experiment with NCI-H23 lung; 91.5% in the experiment on NCI-H226 lung; 85.9% in the experiment with NCI-H322M lung; 103% in the experiment with NCI-H460 lung; 111% in the experiment with NCI-H522 lung; 94.8% in the experiment with A549/ATCC NSCLC. In addition, the growth with 786-0 renal is 105%; with COLO 205 colon it was 115%.

`Cc1nc2ccccc2c2nnc(SCC(=O)N(Cc3ccccc3)c3ccccc3)n12`: the growth in the experiment with NCI-H23 lung is 89.1%; in the experiment with NCI-H226 lung, 94%; in the experiment on HOP-62 NSCLC it was 95.7%; in the experiment on NCI-H460 lung, 107%; with HOP-92 NSCLC it was 82.5%; with NCI-H522 lung it was 70.9%. Besides, the growth is 103% in the experiment with 786-0 renal and 101% in the experiment on COLO 205 colon.

Regarding `C=CCOC(=O)C(=O)OCC=C`, the growth with NCI-H23 lung is 110%; with NCI-H226 lung, 99.7%; with HOP-62 NSCLC it was 92.7%; in the experiment with NCI-H460 lung it was 112%; in the experiment with HOP-92 NSCLC it was 90%; in the experiment with NCI-H522 lung, 96.6%. In addition, the growth is 109% in the experiment with A549/ATCC NSCLC, 106% in the experiment with 786-0 renal and 111% with COLO 205 colon.

On to `CCOC(=O)c1cc2cccc(OC)c2oc1=O`, for which the growth was 110% in the experiment with NCI-H23 lung; 106% in the experiment on NCI-H226 lung; 107% with NCI-H322M lung; 110% in the experiment on NCI-H460 lung; 83.5% with NCI-H522 lung; 95.5% with 786-0 renal. Besides, in the experiment with COLO 205 colon, the growth is 123%.

As to `CC(C)(O)C#CC#CC(C)(C)O`, the growth with NCI-H23 lung was 88.9%; with NCI-H226 lung, 79.4%; in the experiment with NCI-H322M lung, 102%; in the experiment on NCI-H460 lung it was 104%; in the experiment on NCI-H522 lung, 82.5%; in the experiment on A549/ATCC NSCLC it was 91.5%. In addition, the growth with 786-0 renal was 106%.

In the case of `CC12CC3CC1C(C(=O)O2)C3C(=O)O` (centres undefined), the growth in the experiment with NCI-H23 lung was 96.8%; with NCI-H226 lung, 105%; in the experiment on HOP-62 NSCLC, 98.9%; with NCI-H460 lung, 108%; with NCI-H522 lung, 96%; with A549/ATCC NSCLC, 96.3%. Besides, the growth in the experiment on 786-0 renal was 108%; in the experiment on COLO 205 colon, 102%.

Turning to `COc1cc([C@@H]2c3cc4c(cc3[C@H](O)[C@H]3COC(=O)[C@H]23)OCO4)cc(OC)c1OC`, the growth is 13.1% in the experiment with NCI-H23 lung; -9.84% (active) in the experiment on NCI-H226 lung; 9.21% (active) with NCI-H460 lung; 11.3% with HOP-92 NSCLC; 14.2% in the experiment with A549/ATCC NSCLC; 12.4% with 786-0 renal. The growth in the experiment on COLO 205 colon is -57.8% (active).

Turning to `COC(=O)Nc1cccc(Cl)c1OC`, the growth is 107% in the experiment on NCI-H23 lung; 96.5% in the experiment with NCI-H226 lung; 107% with NCI-H322M lung; 38.2% with NCI-H460 lung; 92.7% in the experiment on NCI-H522 lung; 106% with A549/ATCC NSCLC. In addition, the results for the growth with 786-0 renal and in the experiment on COLO 205 colon were 104% and 127%, respectively.

On to `CC(=O)OC(C(=O)O)c1ccccc1` (centres undefined), for which the growth was 111% in the experiment with NCI-H23 lung; 110% in the experiment with NCI-H226 lung; 112% in the experiment on HOP-62 NSCLC; 80.4% in the experiment on HOP-92 NSCLC; 107% in the experiment with NCI-H522 lung; 106% in the experiment on A549/ATCC NSCLC. In addition, the growth is 109% in the experiment on 786-0 renal and 118% in the experiment on COLO 205 colon.

For `C[N+](C)=c1ccc2nc3c(cc(Nc4ccccc4)c4ccccc43)oc-2c1`, the growth is 31.6% in the experiment with NCI-H23 lung; 44.4% with NCI-H226 lung; 67.6% with HOP-62 NSCLC; 65% in the experiment with NCI-H460 lung; 79.5% in the experiment on HOP-92 NSCLC; 42.3% in the experiment with NCI-H522 lung. Besides, the growth with A549/ATCC NSCLC was 64.4%; in the experiment on 786-0 renal, 72.8%; in the experiment on COLO 205 colon, 22.6%.

Take `N#Cc1ccc(OC(=O)Nc2ccc(Cl)c(Cl)c2)cc1`: the growth with NCI-H23 lung was 39.6%; in the experiment on NCI-H226 lung it was 63.7%; in the experiment with NCI-H322M lung, 89.4%; with NCI-H460 lung, 99.8%; in the experiment on NCI-H522 lung it was 24.5%; in the experiment on A549/ATCC NSCLC, 47.2%. Further, the growth in the experiment on 786-0 renal is 89.5%; in the experiment on COLO 205 colon, 96.3%.

With `O=[N+]([O-])c1cccc2nsnc12`, the growth in the experiment with NCI-H23 lung was 108%; in the experiment with NCI-H226 lung it was 93.9%; with HOP-62 NSCLC, 99.5%; with NCI-H460 lung it was 103%; with NCI-H522 lung, 103%; with A549/ATCC NSCLC, 104%. Moreover, the figures for the growth in the experiment with 786-0 renal and in the experiment on COLO 205 colon were 114% and 107%, respectively.

As to `C=CCCCCCCCCCOC(C)=O`, the growth in the experiment on NCI-H23 lung was 100%; in the experiment with NCI-H226 lung, 96.7%; in the experiment with NCI-H322M lung, 102%; in the experiment with NCI-H460 lung it was 109%; with HOP-92 NSCLC, 90.2%; with NCI-H522 lung, 102%. For the same compound, the growth was 108% in the experiment on 786-0 renal and 110% in the experiment with COLO 205 colon.

As for `Clc1ccc(-c2nnc(-c3cccc4ccccc34)o2)cc1`, the growth with NCI-H23 lung is 83.6%; with NCI-H226 lung, 87.6%; in the experiment on NCI-H322M lung, 112%; in the experiment on NCI-H460 lung, 96.4%; with NCI-H522 lung it was 83.5%; with 786-0 renal, 110%. Also, the growth in the experiment on COLO 205 colon was 101%.

For `Cc1cc(Cc2cc(C)c(N)cc2N)c(N)cc1N`, the growth was 86.6% with NCI-H23 lung; 81.7% in the experiment with NCI-H226 lung; 88.1% in the experiment on HOP-62 NSCLC; 101% in the experiment with NCI-H460 lung; 91.4% in the experiment on HOP-92 NSCLC; 89.4% in the experiment with NCI-H522 lung. The growth with A549/ATCC NSCLC is 85.2%; with 786-0 renal, 104%; in the experiment with COLO 205 colon, 92.8%.
